# Columns and labels:
# Histone H4 = Histone H4 (UniProt P62805)
# [1] = target: Heterogeneous nuclear ribonucleoprotein A/B (UniProt Q99729)
# [2] = target: Heterogeneous nuclear ribonucleoprotein A0 (UniProt Q13151)
# [3] = target: Heterogeneous nuclear ribonucleoprotein U (UniProt Q00839)
# [4] = target: Non-POU domain-containing octamer-binding protein (UniProt Q15233)
# [5] = target: Polypyrimidine tract-binding protein 1 (UniProt P26599)
# [6] = target: Heterogeneous nuclear ribonucleoproteins C1/C2 (UniProt P07910)
substance,measurement,setting,value
"SWI/SNF-related matrix-associated actin-dependent regulator of chromatin subfamily A member 2, P51531",listed as a hit,Histone H4,yes
"Heterogeneous nuclear ribonucleoproteins C1/C2, P07910",listed as a hit,[1],yes
same,listed as a hit,[2],yes
same,listed as a hit,[3],yes
same,listed as a hit,[4],yes
same,listed as a hit,[5],yes
"Heterogeneous nuclear ribonucleoprotein R, O43390",listed as a hit,[6],yes

# — publication PMC13423814
